From PubChem BioAssay AID1117319 (Southern Research Institute, 2015)
Several values for one entry are separate records, joined by “and”; a condition that tells them apart may be missing. Equal entries are not always repeated. Screen size: about 260,000 compounds; about 1,500 (0.58%) were called active. Inconclusive results (about 5%) are left out. Not all results are given here. Entries with a potency or affinity are not part of this list. Unmarked numbers belong to inactive results.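 Rule for the calls: active = inhibition above a set limit at one or more doses, reproduced on every date tested; inconclusive = results disagree between test dates, or hit never tested in dose response; inactive = the rest.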

target: Virion infectivity factor (Human immunodeficiency virus type 1 group M subtype B (isolate BH10)) + Virion infectivity factor (Human immunodeficiency virus type 1 group M subtype B (isolate BRU/LAI)) + Virion infectivity factor (Human immunodeficiency virus type 1 group M subtype B (isolate PCV12)) + Virion infectivity factor (Human immunodeficiency virus type 1 group M subtype B (isolate HXB2)) + DNA dC->dU-editing enzyme APOBEC-3G (Homo sapiens) (UniProt P69720+P69721+P69722+P69723+Q9HC16); assay: inhibitors of Vif binding to APOBEC3G peptide, primary screen, biochemical, TR-FRET, GST-Vif 1-94, biotin-A3G peptide, dose response retest (AID 1117319); conditions: hits give high values;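 note: Vif residues 1-94 fused to GST binding biotinylated APOBEC3G peptide 110-148; 0% = full assay without inhibitor and 100% = GST in place of GST-Vif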

SMILES	inhibition
CCC(CC)C(=O)N1CC(=O)Nc2ccc(F)cc2C1c1ccccc1 (stereo not given)	-0.74%
COc1cc(/C=C2\SC(=N)N(c3ccc4c(c3)OCO4)C2=O)cc(OC)c1O	2.68%
COc1ccc(CCN2C(=O)/C(=C\c3ccco3)SC2=S)cc1OC	0.31%
N=C1S/C(=C\c2cccc3ccccc23)C(=O)N1c1ccc(F)cc1	-3.83%
COc1cccc(/C=C2\SC(=S)N(c3cccnc3)C2=O)c1OC	-3.12%
O=C(O)CN1C(=O)/C(=C\C(Br)=C\c2ccccc2)SC1=S	8.8%
CC(/C=C1\SC(=S)N(CC(=O)N2CCN(c3ccccc3)CC2)C1=O)=C\c1ccccc1	25.6%
Cc1ccc(N2C(=O)/C(=C/c3ccco3)SC2=S)cc1	-7.25%
O=C1/C(=C\c2ccc(O)cc2)SC(=S)N1c1cccnc1	1.44%
C[C@H](O)[C@@H]1C(=O)N2CCc3ccc(N4CCOCC4)cc3[C@@H]2C[C@@H]1N(C)S(=O)(=O)c1ccccc1	-8.52%
CN1C(=O)C(N=Nc2ccccc2C(=O)O)N(C)C1=S (stereo not given)	30.3%
Cc1ccc(SCC(=O)N(C)CC(=O)Nc2cccc(F)c2)cc1	0.72%
COc1cccc(-n2c(SC)nnc2-c2cnccn2)c1	-0.18%
CCN(CC(=O)Nc1cc(Cl)ccc1C)C(=O)c1ccc2c(=O)n3c(nc2c1)CCC3	2.7%
CN(C)Cc1cn(CCC(=O)O)c2ccccc12	-3.96%
O=C1OC/C(=C(/O)c2ccc(Cl)cc2)C1=O	-8.18%
Cc1ccc(/C=C2\SC(=S)N(c3cccnc3)C2=O)cc1	21.1%
O=C1/C(=C/c2cccnc2)SC(=S)N1c1ccccc1	8.11%
O=C(O)c1ccc(/C=C2/SC(=S)N(Cc3ccccc3)C2=O)cc1	-0.52%
Cc1cccc(N2C(=O)/C(=C/c3cccnc3)SC2=S)c1	-1.54%
Cc1ccc(/C=C2\SC(=S)N(Cc3ccccc3)C2=O)o1	29.5%
O=C1/C(=C/c2cccs2)SC(=S)N1c1ccccc1	-6.53%
Cc1nn(C)c(C(=O)NNC(=S)Nc2ccc(F)cc2)c1[N+](=O)[O-]	-3.65%
CCn1cnc2cc(NC(=O)c3ccc(C)cc3)ccc21	-2%
COCCn1c(SCC(=O)N2CCCc3ccccc32)nc2cccnc21	-1.26%

SMILES	inhibition
C/C(=N\S(=O)(=O)c1ccc(C)cc1)NC(=S)Nc1ccccc1	-0.88%
Cc1ccsc1C(=O)OCC(=O)Nc1cccc(S(=O)(=O)N2CCOCC2)c1	2.2%
Cc1cc(C(=O)OC(C)C(=O)NC2CCCCC2C)c2ccccc2n1 (stereo not given)	-2.6%
Cc1ccc(C)c(Nc2nc(-c3ccncc3)nc3ccccc23)c1	-7.92%
O=C(OCc1ccccn1)c1ccc(COc2ccc3ccccc3c2)o1	14.9%
N#CC(C(=O)NCCc1ccccc1)c1nc2ccccc2nc1N1CCOCC1 (stereo not given)	-2.43%
CCCCCCNC(=O)C(C#N)c1nc2ccccc2nc1N1CCOCC1 (stereo not given)	5.51%
Cc1nn(-c2ccccc2)c2sc(C(=O)N3CCCCC3)cc12	-2.58%
CCCCN1C(=O)C(=O)N(CC(=O)c2ccc[nH]2)C1=O	5.74%
CCOC(=O)N1CCC(n2c(SCC(=O)Nc3nccs3)nc3ccsc3c2=O)CC1	-7.21% and 20.2%
COc1ccc(NC(=S)NCc2cccs2)cc1	0.47%
CCN(CC(=O)Nc1c(C(=O)OC)[nH]c2ccc(Cl)cc12)c1ccc2c(c1)OCO2	0.99%
COC(=O)c1[nH]c2ccccc2c1NC(=O)CN1CCN(Cc2ccc3c(c2)OCO3)CC1	-1.82%
COc1ccc(OCCN(C)C(=O)c2cccc(S(=O)(=O)N(C)c3ccccc3)c2)cc1	-4.53%
Cn1cccc1/C=C1\SC(=O)N(c2ccc(O)cc2)C1=O	4.46%
O=C1S/C(=C\c2cccs2)C(=O)N1c1ccc(O)cc1	-10.4%
O=C(O)c1ccc(N2C(=O)/C(=C/C=C/c3ccccc3)SC2=S)cc1	7.15%
CN(C)c1ccc(/C=C/C=C2/SC(=S)N(c3ccccc3)C2=O)cc1	19.3%
CC1(C)N=C(c2ccc(Cl)cc2)C(=O)N1	-0.69%
CNC(=O)c1ccsc1NC(=O)C1CCCN1S(=O)(=O)c1cccs1 (stereo not given)	-0.6%
O=C1N=C(N2CCOCC2)S/C1=C/c1cccs1	1.92%
O=C1N=C(N2CCCC2)S/C1=C\c1ccccc1	27.9%
O=C1N=C(N2CCOCC2)S/C1=C\c1ccc(-c2ccccc2Cl)o1	21.8%
Cc1ccc(-c2ccc(/C=C3\SC(N4CCOCC4)=NC3=O)o2)cc1	6.18%
NC1=NC(=O)C(=Cc2ccccc2)S1	1.08%
